Data as given in ChEMBL document CHEMBL1961873, “Compounds: GSK PKIS; Assays: Nanosyn kinase panel” (2012).

What was measured:
[1] = molecular target: T1, Inhibitor of nuclear factor kappa-B kinase subunit epsilon (Homo sapiens) (UniProt Q14164); settings: at 1 µM;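 note: reported values are averaged percent inhibition figures against human IKKε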
T1 sequence (whole entry): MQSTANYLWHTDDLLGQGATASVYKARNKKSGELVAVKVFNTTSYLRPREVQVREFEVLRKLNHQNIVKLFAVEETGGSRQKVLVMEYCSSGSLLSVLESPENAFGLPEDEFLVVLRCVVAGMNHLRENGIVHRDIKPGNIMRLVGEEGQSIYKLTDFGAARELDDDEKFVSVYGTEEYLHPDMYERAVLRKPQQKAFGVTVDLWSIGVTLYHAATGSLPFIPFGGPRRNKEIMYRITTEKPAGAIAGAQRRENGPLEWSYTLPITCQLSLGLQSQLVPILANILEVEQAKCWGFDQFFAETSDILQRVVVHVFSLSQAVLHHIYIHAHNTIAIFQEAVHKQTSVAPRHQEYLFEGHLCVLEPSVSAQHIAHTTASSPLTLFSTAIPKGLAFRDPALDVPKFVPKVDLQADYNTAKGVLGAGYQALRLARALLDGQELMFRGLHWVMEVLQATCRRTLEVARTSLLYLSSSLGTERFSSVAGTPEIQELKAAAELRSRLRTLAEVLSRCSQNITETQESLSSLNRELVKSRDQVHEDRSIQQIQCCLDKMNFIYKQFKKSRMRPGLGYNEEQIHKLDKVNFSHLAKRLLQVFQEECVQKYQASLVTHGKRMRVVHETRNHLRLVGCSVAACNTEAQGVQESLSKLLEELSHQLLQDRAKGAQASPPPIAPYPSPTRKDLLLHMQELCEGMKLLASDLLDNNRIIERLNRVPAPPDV

[2] = molecular target: T2, Serine/threonine-protein kinase Nek1 (Homo sapiens) (UniProt Q96PY6); settings: at 0.1 µM
T2 sequence (whole entry): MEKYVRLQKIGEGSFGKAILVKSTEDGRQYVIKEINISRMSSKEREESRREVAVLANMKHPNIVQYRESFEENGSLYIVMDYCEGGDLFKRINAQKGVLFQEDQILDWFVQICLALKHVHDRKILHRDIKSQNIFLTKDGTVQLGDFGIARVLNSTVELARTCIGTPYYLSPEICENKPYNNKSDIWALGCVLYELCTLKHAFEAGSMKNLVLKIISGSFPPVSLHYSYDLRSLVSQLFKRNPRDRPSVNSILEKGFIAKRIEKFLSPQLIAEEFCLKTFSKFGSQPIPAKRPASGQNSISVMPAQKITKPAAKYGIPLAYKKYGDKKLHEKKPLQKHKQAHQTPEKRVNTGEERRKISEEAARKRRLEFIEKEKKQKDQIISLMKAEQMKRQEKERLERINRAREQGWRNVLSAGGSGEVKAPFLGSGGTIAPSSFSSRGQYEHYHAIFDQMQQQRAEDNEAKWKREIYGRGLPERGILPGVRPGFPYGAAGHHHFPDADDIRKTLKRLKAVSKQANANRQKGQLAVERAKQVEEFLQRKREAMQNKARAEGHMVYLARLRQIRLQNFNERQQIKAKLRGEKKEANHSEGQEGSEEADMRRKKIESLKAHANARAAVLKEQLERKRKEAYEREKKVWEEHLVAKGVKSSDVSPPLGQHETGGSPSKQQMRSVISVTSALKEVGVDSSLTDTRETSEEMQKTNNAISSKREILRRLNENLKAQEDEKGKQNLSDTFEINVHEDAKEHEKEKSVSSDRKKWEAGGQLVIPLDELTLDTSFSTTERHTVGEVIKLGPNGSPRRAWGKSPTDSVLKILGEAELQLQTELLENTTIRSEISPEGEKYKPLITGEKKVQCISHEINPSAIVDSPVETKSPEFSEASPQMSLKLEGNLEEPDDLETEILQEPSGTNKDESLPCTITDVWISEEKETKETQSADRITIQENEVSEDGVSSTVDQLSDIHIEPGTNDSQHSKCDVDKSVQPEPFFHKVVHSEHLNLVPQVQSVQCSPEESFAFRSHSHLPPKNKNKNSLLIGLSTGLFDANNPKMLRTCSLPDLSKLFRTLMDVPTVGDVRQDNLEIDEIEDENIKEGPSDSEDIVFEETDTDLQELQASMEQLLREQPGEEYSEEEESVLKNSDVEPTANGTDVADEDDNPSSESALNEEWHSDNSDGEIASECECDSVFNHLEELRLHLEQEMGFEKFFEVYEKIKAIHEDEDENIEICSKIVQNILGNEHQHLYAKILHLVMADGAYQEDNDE

[3] = molecular target: T2, Serine/threonine-protein kinase Nek1 (Homo sapiens); settings: at 1 µM
[4] = molecular target: T3, Serine/threonine-protein kinase Nek2 (Homo sapiens) (UniProt P51955); settings: at 0.1 µM
T3 sequence (whole entry): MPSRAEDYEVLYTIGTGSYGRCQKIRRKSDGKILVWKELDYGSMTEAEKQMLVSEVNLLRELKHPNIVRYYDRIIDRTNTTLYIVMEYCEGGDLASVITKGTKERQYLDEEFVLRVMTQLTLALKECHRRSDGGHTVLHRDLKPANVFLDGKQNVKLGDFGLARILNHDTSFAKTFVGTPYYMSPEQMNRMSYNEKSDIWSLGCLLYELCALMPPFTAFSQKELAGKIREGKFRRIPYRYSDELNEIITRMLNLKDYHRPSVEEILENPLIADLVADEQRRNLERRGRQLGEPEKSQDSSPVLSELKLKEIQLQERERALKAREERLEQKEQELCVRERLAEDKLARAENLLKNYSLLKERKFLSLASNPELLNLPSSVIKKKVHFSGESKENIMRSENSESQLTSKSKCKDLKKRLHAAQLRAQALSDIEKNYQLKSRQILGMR

[5] = molecular target: T3, Serine/threonine-protein kinase Nek2 (Homo sapiens); settings: at 1 µM
[6] = molecular target: Serine/threonine-protein kinase Nek6 (Homo sapiens) (UniProt Q9HC98); settings: at 0.1 µM
Sequence of Serine/threonine-protein kinase Nek6 (Homo sapiens) (Q9HC98 whole entry): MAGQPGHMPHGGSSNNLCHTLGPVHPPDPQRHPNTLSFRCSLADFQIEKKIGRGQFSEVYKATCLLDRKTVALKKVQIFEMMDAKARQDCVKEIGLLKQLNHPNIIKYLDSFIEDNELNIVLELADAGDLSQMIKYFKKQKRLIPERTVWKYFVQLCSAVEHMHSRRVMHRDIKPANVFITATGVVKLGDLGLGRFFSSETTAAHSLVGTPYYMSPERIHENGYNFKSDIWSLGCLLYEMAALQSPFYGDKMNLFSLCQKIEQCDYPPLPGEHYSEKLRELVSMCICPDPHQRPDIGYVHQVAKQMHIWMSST

[7] = molecular target: Serine/threonine-protein kinase Nek6 (Homo sapiens) (UniProt Q9HC98); settings: at 1 µM
[8] = molecular target: Serine/threonine-protein kinase Nek7 (Homo sapiens) (UniProt Q8TDX7); settings: at 0.1 µM
Sequence of Serine/threonine-protein kinase Nek7 (Homo sapiens) (Q8TDX7 whole entry, looked up): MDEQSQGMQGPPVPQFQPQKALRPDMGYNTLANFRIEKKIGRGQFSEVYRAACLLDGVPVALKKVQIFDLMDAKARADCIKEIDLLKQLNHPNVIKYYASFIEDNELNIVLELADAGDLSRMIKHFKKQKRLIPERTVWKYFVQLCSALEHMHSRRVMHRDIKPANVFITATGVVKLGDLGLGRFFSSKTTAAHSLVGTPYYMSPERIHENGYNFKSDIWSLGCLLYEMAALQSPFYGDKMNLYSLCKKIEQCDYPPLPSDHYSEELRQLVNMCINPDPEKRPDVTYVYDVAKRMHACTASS

[9] = molecular target: Serine/threonine-protein kinase Nek7 (Homo sapiens) (UniProt Q8TDX7); settings: at 1 µM
[10] = molecular target: T4, Serine/threonine-protein kinase Nek9 (Homo sapiens) (UniProt Q8TD19); settings: at 0.1 µM
T4 sequence (whole entry): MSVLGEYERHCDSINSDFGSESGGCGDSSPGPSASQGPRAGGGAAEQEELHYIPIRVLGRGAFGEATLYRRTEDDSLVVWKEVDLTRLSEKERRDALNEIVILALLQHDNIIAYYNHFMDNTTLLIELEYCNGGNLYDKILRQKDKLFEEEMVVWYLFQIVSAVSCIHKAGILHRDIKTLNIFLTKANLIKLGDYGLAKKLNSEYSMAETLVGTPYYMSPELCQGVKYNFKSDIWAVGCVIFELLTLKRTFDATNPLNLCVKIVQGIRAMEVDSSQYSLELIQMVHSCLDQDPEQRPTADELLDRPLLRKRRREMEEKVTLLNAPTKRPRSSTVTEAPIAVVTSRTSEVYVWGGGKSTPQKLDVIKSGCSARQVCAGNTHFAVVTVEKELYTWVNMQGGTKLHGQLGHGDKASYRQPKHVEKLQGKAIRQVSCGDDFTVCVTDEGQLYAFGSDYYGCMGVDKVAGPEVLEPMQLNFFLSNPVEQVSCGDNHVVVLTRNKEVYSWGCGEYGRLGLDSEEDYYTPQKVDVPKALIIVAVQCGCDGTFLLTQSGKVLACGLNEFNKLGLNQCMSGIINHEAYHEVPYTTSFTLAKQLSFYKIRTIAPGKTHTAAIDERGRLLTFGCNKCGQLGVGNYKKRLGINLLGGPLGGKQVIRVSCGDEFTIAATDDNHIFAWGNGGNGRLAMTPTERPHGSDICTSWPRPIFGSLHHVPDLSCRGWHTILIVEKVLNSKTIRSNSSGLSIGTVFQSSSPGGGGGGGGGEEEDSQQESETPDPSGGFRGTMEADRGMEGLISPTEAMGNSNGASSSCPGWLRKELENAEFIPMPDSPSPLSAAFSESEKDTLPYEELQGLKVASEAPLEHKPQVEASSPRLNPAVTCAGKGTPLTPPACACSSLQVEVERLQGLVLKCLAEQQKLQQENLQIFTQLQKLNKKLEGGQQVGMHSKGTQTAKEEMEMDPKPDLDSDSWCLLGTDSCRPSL

[11] = molecular target: T4, Serine/threonine-protein kinase Nek9 (Homo sapiens); settings: at 1 µM
[12] = molecular target: Serine/threonine-protein kinase PLK1 (Homo sapiens) (UniProt P53350); settings: at 0.1 µM
Sequence of Serine/threonine-protein kinase PLK1 (Homo sapiens) (P53350 whole entry): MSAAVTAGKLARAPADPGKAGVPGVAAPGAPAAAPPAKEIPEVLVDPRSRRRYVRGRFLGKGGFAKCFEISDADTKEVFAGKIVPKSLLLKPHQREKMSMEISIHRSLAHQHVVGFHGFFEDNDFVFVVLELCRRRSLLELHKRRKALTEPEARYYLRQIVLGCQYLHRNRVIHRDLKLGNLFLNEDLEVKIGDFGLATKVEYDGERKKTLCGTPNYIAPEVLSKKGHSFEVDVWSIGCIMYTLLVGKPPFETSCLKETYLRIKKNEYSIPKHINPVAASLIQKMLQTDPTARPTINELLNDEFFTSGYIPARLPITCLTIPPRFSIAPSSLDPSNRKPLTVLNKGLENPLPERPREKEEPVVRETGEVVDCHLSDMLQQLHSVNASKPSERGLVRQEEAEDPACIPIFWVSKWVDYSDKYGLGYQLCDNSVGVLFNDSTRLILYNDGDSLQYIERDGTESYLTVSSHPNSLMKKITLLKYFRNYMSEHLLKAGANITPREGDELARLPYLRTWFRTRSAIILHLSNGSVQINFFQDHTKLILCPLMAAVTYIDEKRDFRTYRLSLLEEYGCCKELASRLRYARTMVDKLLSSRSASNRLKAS

[13] = molecular target: Serine/threonine-protein kinase PLK1 (Homo sapiens) (UniProt P53350); settings: at 1 µM
[14] = molecular target: T5, Dual specificity protein kinase TTK (Homo sapiens) (UniProt P33981); settings: at 0.1 µM
T5 sequence (whole entry): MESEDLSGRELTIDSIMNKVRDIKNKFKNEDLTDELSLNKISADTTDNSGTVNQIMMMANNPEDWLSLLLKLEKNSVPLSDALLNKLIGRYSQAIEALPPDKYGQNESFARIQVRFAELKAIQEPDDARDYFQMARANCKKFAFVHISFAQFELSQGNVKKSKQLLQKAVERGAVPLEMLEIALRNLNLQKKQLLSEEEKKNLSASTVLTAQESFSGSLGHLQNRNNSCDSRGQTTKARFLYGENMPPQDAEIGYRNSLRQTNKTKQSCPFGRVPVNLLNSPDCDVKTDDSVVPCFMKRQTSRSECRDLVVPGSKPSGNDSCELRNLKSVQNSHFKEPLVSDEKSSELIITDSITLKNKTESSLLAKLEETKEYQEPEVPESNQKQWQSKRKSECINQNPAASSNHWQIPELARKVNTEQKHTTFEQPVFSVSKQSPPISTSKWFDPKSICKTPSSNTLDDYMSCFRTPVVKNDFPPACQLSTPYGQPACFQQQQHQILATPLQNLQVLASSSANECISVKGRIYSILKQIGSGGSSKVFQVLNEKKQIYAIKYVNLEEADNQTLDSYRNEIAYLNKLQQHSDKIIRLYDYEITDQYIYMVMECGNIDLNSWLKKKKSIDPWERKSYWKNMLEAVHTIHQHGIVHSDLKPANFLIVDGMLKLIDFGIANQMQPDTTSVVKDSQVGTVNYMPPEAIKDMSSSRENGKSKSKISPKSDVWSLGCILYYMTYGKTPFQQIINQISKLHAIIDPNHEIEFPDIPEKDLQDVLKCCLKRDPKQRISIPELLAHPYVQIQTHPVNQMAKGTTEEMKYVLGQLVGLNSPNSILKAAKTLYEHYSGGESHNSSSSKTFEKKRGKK

[15] = tested on: T6, Receptor-type tyrosine-protein kinase FLT3 (Homo sapiens), P36888 [D835Y]; settings: at 1 µM
T6 sequence (whole entry): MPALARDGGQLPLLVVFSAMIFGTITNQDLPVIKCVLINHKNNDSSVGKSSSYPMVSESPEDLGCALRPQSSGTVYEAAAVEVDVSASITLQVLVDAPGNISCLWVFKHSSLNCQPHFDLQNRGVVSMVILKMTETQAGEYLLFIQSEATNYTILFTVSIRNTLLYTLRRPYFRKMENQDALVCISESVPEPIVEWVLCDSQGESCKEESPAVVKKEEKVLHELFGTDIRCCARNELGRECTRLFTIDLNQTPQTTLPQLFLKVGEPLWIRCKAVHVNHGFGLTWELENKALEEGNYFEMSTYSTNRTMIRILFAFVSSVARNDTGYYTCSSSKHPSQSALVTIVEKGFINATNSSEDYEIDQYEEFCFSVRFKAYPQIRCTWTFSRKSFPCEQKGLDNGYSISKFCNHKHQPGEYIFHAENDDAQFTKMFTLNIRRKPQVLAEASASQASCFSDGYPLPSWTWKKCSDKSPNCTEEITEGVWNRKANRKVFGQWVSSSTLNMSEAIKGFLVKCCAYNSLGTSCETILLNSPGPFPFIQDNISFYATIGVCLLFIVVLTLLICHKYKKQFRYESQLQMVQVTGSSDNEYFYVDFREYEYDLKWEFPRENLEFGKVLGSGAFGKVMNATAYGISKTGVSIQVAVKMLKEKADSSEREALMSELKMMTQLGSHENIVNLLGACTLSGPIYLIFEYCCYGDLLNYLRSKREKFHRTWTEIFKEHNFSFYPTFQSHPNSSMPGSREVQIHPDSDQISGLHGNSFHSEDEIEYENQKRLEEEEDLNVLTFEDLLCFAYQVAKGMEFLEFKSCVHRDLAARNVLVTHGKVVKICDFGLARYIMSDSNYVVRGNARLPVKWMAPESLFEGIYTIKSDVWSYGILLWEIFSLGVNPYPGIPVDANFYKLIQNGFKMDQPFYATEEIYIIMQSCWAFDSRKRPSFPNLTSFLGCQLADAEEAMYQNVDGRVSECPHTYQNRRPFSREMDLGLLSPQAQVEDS

[16] = molecular target: Vascular endothelial growth factor receptor 3 (Homo sapiens) (UniProt P35916); settings: at 0.1 µM
Sequence of Vascular endothelial growth factor receptor 3 (Homo sapiens) (P35916 whole entry): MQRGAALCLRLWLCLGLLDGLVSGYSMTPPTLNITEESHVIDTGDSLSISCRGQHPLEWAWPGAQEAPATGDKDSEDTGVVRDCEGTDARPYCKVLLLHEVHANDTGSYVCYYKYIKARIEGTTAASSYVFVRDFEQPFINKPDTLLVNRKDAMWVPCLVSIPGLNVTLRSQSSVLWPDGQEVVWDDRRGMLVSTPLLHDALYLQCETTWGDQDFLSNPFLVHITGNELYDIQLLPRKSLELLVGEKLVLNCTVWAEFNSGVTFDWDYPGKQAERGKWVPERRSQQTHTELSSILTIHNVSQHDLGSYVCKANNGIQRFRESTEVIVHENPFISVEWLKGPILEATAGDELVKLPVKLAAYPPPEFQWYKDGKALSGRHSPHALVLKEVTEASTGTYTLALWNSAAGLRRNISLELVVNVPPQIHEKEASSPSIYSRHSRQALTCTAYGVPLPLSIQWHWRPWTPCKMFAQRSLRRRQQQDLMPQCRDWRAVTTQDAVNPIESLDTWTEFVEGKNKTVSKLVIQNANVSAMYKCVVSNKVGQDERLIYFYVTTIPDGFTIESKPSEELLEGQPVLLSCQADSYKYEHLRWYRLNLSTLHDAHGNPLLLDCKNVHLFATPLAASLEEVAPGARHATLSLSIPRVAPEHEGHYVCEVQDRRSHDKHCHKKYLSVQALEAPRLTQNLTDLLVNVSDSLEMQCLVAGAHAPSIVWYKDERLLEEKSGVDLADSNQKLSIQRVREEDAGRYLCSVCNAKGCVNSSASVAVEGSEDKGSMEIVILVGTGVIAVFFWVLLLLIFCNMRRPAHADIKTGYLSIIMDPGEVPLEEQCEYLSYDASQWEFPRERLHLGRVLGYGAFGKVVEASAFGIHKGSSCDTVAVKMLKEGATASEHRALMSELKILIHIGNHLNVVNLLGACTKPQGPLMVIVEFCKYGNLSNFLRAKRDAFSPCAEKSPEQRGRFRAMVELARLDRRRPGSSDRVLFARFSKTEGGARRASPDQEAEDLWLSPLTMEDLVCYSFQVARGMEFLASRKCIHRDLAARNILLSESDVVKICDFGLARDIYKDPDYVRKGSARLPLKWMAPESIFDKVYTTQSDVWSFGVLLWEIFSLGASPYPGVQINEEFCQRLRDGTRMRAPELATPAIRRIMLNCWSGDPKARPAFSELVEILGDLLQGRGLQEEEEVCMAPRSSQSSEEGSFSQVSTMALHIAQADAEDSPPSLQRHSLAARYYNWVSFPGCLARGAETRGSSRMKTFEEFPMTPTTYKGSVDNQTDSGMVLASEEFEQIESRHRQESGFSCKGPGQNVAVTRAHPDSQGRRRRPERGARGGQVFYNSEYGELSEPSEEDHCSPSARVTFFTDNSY

[17] = molecular target: Vascular endothelial growth factor receptor 3 (Homo sapiens) (UniProt P35916); settings: at 1 µM
[18] = molecular target: Macrophage colony-stimulating factor 1 receptor (Homo sapiens) (UniProt P07333); settings: at 0.1 µM
Sequence of Macrophage colony-stimulating factor 1 receptor (Homo sapiens) (P07333 whole entry): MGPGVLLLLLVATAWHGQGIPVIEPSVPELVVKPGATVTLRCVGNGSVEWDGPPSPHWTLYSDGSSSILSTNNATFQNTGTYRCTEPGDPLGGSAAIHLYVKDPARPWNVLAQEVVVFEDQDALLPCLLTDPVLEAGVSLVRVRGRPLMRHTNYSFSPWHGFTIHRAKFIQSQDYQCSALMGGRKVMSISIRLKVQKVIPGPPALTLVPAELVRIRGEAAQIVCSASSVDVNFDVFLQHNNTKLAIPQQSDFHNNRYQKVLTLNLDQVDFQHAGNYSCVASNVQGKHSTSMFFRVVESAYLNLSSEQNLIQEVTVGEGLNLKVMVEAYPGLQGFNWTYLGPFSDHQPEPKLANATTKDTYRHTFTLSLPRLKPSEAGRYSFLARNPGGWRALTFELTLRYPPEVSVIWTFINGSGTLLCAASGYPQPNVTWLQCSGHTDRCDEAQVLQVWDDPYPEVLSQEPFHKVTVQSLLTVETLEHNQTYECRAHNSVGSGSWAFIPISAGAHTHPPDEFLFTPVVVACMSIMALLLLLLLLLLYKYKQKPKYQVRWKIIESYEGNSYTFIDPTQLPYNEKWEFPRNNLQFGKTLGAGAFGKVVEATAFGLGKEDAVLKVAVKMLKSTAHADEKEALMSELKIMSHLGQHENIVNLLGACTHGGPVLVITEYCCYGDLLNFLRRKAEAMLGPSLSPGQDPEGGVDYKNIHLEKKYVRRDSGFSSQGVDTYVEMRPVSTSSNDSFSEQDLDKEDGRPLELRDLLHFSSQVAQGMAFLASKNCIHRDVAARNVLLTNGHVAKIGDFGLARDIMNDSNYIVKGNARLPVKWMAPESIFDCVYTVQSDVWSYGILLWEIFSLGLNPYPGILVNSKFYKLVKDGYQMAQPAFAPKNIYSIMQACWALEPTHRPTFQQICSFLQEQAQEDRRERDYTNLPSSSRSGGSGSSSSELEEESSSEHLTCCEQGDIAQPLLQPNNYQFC

[19] = molecular target: Macrophage colony-stimulating factor 1 receptor (Homo sapiens) (UniProt P07333); settings: at 1 µM
[20] = molecular target: Tyrosine-protein kinase Fyn (Homo sapiens) (UniProt P06241); settings: at 0.1 µM
Sequence of Tyrosine-protein kinase Fyn (Homo sapiens) (P06241 2-537 limits assumed): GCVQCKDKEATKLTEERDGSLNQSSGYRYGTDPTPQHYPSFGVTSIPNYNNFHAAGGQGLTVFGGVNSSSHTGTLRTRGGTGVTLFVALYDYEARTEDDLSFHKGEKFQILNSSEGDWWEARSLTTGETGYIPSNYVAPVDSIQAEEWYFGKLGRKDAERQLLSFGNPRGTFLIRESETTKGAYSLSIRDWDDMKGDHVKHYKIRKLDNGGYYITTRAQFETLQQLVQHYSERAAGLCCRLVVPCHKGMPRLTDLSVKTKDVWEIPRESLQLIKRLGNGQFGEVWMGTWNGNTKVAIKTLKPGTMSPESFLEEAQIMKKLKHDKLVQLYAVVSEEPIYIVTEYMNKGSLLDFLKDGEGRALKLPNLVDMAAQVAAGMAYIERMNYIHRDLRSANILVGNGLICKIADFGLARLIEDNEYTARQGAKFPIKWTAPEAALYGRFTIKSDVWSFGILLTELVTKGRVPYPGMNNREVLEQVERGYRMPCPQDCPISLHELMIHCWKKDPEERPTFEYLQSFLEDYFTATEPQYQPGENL

SMILES: O=C(Nc1ccc(Oc2ccc3[nH]c(NC(=O)c4ccco4)nc3c2)cc1)Nc1cc(C(F)(F)F)ccc1F
- inhibition [1]: -0.41%
- inhibition [2]: 0.66%
- inhibition [3]: 0.27%
- inhibition [4]: 0.32%
- inhibition [5]: 0.28%
- inhibition [6]: -0.01%
- inhibition [7]: -0.32%
- inhibition [8]: 0.83%
- inhibition [9]: 0.99%
- inhibition [10]: -0.1%
- inhibition [11]: 6.87%
- inhibition [12]: 0.92%
- inhibition [13]: 1.34%
- inhibition [14]: -0.11%
- inhibition [15]: 30.6%
- inhibition [16]: -7.79%
- inhibition [17]: 38.1%
- inhibition [18]: 15.4%
- inhibition [19]: 72.8%
- inhibition [20]: -1.01%

SMILES: FC(F)(F)c1ccc(-c2nn3ncccc3c2-c2ccnc(Nc3ccc4c(c3)OCCO4)n2)cc1
- inhibition [1]: -1.52%
- inhibition [2]: 4.77%
- inhibition [3]: 2.05%
- inhibition [4]: 1.11%
- inhibition [5]: 1.32%
- inhibition [6]: -1.63%
- inhibition [7]: 1.37%
- inhibition [8]: -5.04%
- inhibition [9]: -5.62%
- inhibition [10]: -5.79%
- inhibition [11]: -0.89%
- inhibition [12]: 0.09%
- inhibition [13]: -1.77%
- inhibition [14]: 3.35%
- inhibition [15]: -0.25%
- inhibition [16]: -2.47%
- inhibition [17]: 4.74%
- inhibition [18]: 0.29%
- inhibition [19]: 10.3%
- inhibition [20]: 2.65%
